Inconclusive results are not listed. More than one record can exist for a structure, and the calls need not agree. Active and inactive are the calls of the source. Calls come from the whole dose curve; as a rule, active = well fitted inhibition curve with a large enough effect; inconclusive = small, poorly fitted or top-dose-only effect; inactive = flat fitted curve, though single readings scatter.
Experiment: qHTS drug screen for cell cycle checkpoint inhibitors in PARPi-resistant BRCA-mutant ovarian cancer cell lines. (AID 1963452)
Conditions: PEO1/OlaR viability, CellTiter-Glo luminescence, 96 h; measured here: PEO1 parental Z-AUC; stronger effect = lower value
Method in brief: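 PEO1, PEO4 and PEO1/OlaR ovarian cancer cells, 600 per well, exposed 96 h at 37C to a dilution series. Viability read by CellTiter-Glo luminescence, normalized to DMSO and empty wells; activity summarized as Z-AUC.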

SMILES	Z-AUC
CCOc1ccccc1-n1c(C(C)N2CCN(C(=O)COc3ccc(Cl)cc3)CC2)nc2ccccc2c1=O (configuration not stated)	0.347
C/C(O)=C(\C#N)C(=O)Nc1cc(Br)ccc1Br	0.336
C=C[C@H]1CN2CC[C@H]1C[C@@H]2[C@@H](O)c1ccnc2ccccc12	0.858
COc1cc(C)[nH]c(=O)c1CNC(=O)c1c(C)n([C@H](C)C2CCOCC2)c2ccccc12	0.504
CC1=C2C[C@H]3[C@@H](CC=C4C[C@@H](O)CC[C@@]43C)[C@@H]2CC[C@]12O[C@@H]1C[C@H](C)CN[C@H]1[C@H]2C	-0.348
C[C@]12CC[C@H]3[C@@H](CC[C@@]45O[C@@H]4C(O)=C(C#N)C[C@]35C)[C@@H]1CC[C@@H]2O	0.943
CC(=O)c1c(O)c(C)c(O)c(Cc2c(O)c3c(c(C(=O)/C=C/c4ccccc4)c2O)OC(C)(C)C=C3)c1O	0.667
C/C(=C\c1csc(C)n1)[C@@H]1C[C@@H]2O[C@]2(C)CCC[C@H](C)[C@H](O)[C@@H](C)C(=O)C(C)(C)[C@@H](O)CC(=O)O1	-2.7

Same assay, conditions: PEO1/OlaR viability, CellTiter-Glo luminescence, 96 h; measured here: PEO4 Z-AUC; stronger effect = lower value

SMILES	Z-AUC
CCOc1ccccc1-n1c(C(C)N2CCN(C(=O)COc3ccc(Cl)cc3)CC2)nc2ccccc2c1=O (configuration not stated)	-0.0275
C/C(O)=C(\C#N)C(=O)Nc1cc(Br)ccc1Br	0.627
C=C[C@H]1CN2CC[C@H]1C[C@@H]2[C@@H](O)c1ccnc2ccccc12	1.06
COc1cc(C)[nH]c(=O)c1CNC(=O)c1c(C)n([C@H](C)C2CCOCC2)c2ccccc12	0.135
CC1=C2C[C@H]3[C@@H](CC=C4C[C@@H](O)CC[C@@]43C)[C@@H]2CC[C@]12O[C@@H]1C[C@H](C)CN[C@H]1[C@H]2C	-0.0838
C[C@]12CC[C@H]3[C@@H](CC[C@@]45O[C@@H]4C(O)=C(C#N)C[C@]35C)[C@@H]1CC[C@@H]2O	0.794
CC(=O)c1c(O)c(C)c(O)c(Cc2c(O)c3c(c(C(=O)/C=C/c4ccccc4)c2O)OC(C)(C)C=C3)c1O	0.636
C/C(=C\c1csc(C)n1)[C@@H]1C[C@@H]2O[C@]2(C)CCC[C@H](C)[C@H](O)[C@@H](C)C(=O)C(C)(C)[C@@H](O)CC(=O)O1	-2.48

Experiment: qHTS profiling for inhibitors of Plasmodium falciparum proliferation (AID 504749);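 note: 0% = DMSO vehicle and full inhibition = artemisinin control; nearly all actives have a fitted effect of over 60% in size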
Conditions: P. falciparum in erythrocytes, SYBR Green DNA, 72 h; at 28.7 µM (top of the series); parasite line A
Method in brief: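 SYBR Green fluorescence of parasite DNA, read after lysis and overnight dark incubation, measured growth over 72 h in erythrocyte culture at 0.3% parasitemia and 2.5% hematocrit. Data normalised to DMSO and 0.29 uM artemisinin, with plate-drift correction.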

SMILES	activity, negative = inhibition
O=C1C2CC=CCC2C(=O)N1SC(Cl)(Cl)Cl (configuration not stated)	-6.95% (inactive)
c1cc2c(c(NC3=NCCN3)c1)CCCC2	-15.6% (inactive)
CCCC(=O)OC(C(Cl)(Cl)Cl)P(=O)(OC)OC (configuration not stated)	-16.7% (inactive)
CNC(C)C(O)c1ccc(O)cc1 (configuration not stated)	5.26% (inactive)
Clc1ccc(C2(Cn3cncn3)OCCO2)c(Cl)c1	8.04% (inactive)
CCN(CC)C(=O)/C(Cl)=C(\C)OP(=O)(OC)OC	-6.34% (inactive)
CC1CCC(C(C)C)C(OC(=O)c2ccccc2N)C1 (configuration not stated)	-17.5% (inactive)
CC(=O)O[C@H]1CC[C@H]2[C@@H]3CCC4=CC(=O)CCC4=C3C=C[C@]12C	4.1% (inactive)
O=C(NC(=O)c1c(F)cccc1F)Nc1ccc(Cl)c(Oc2ncc(C(F)(F)F)cc2Cl)c1	9.79% (inactive)
CCCCCCCCOC(=O)c1ccccc1C(=O)OCCCCCCCC	10.9% (inactive)
O=C1CN=C(c2ccccc2)c2cc(Cl)ccc2N1CC1CC1	-5.97% (inactive)
c1ccc2cc(CC3=NCCN3)ccc2c1	3.45% (inactive)
c1ccc2sc(SNC3CCCCC3)nc2c1	7.11% (inactive)
O=C1CN(O)C(c2ccccc2)=c2cc(Cl)ccc2=N1	7.13% (inactive)
CC12NC(Cc3ccccc31)c1ccccc12 (configuration not stated)	-7.25% (inactive)
CCCC(C)(COC(N)=O)COC(=O)NC1CC1 (configuration not stated)	8.1% (inactive)
CCOP(=O)(OCC)O/C(=C/Cl)c1ccc(Cl)cc1Cl	-27.9% (inactive)
O=Cc1ccco1	-15.5% (inactive)
O=C/C=C/c1ccccc1	8.58% (inactive)
OC(c1ccccc1)(c1ccccc1)C1CN2CCC1CC2 (configuration not stated)	2.79% (inactive)
CC(C)(C)c1cc(O)ccc1O	-22.4% (inactive)
